Laboratory results as given in PubChem BioAssay (Tox21).
Inconclusive results are not listed. Activity calls are given as the source filed them. Calls come from the whole dose curve.

Assay: qHTS assay to identify small molecule agonists of H2AX - cell viability counter screen (AID 1224847); note: top concentration of the series differs between compounds; nearly all actives have a fitted effect of over 30% in size
Conditions: CHO-K1 viability, CellTiter-Glo luminescence, 3 h; series mostly up to 154 µM; activity change, negative = cytotoxicity: at the top concentration
Source text: National Center for Advancing Translational Sciences [NCATS]
NIH Chemical Genomics Center [NCGC]
U.S. Environmental Protection Agency [EPA]
National Institutes of Environmental Health Sciences [NIEHS]
National Toxicology Program [NTP]
U.S. Food and Drug Administration [FDA]
HTRF phospho-H2AX (Ser139) assay (Cisbio Bioassays, US) enables the quantitative detection of the histone variant H2AX when phosphorylated on serine 139. When double-stranded DNA breaks, either by ionizing radiation or endogenous physiological processes, H2AX becomes phosphorylated at Ser139. This phospho-Ser139 serves as a sensitive biomarker for the detection of such breaks, localizing the site of DNA repair. So, HTRF phospho-H2AX Ser139 is a pertinent assay to study genome stability, the cell cycle, DNA repair, and it serves as a biomarker for cancer, and to understand aging. Wild type CHO-K1 cells were used to identify the inducers of Phospho-H2AX Ser 139 from the Tox21 compound collections. Also cytotoxicity of the Tox21 10K compound library against the CHO-K1 cell line was tested by measuring the cell viability using CellTiter-Glo assay (Promega, Madison, WI).
Tox21 Assay Protocol Summary:
The CHO-K1 cells suspended in culture medium containing 10% FBS were dispensed at 1000 cells/ 3 ul/well in 1536-well white wall/solid bottom plates (Greiner Bio-One North America, NC) using a Multidrop Combi (Thermo Fisher Scientific Inc., Waltham, MA). After the assay plates were incubated at 37C overnight, 23 nl of compounds at 15 concentrations (from 5-48 columns) or positive control (from 1 to 4 columns) were transferred to the assay plates using a Pintool station (Wako, San Diego, CA) into each well resulting in a final DMSO concentration of 0.76%. After 3hr incubation at 37C, 3 uL/well CellTiter-Glo luminescent cell viability reagent (Promega Corporation, Madison, WI) was added using a Flying Reagent Dispenser (FRD) (Aurora Discovery, CA). After incubation at room temperature for 30 min, the luminescence intensity was read using a ViewLux plate reader (PerkinElmer, Waltham, MA).
% is set by controls: 0 for no effect and ±100 for the full control effect.

Q: With `C[C@@H]1CN(c2c(F)c(F)c3c(=O)c(C(=O)O)cn(C4CC4)c3c2F)C[C@H](C)N1` as the compound, how does the activity change, negative = cytotoxicity read?
A: 5.9% [at 31.6 µM] (inactive)

Q: For `CNCCC(Oc1ccccc1OC)c1ccccc1` (stereo not given), which “activity change, negative = cytotoxicity” value is on record?
A: 0.41% [at 70.9 µM] (inactive)

Q: With `O=C(O[C@@H](C(=O)O)[C@@H](OC(=O)c1ccccc1)C(=O)O)c1ccccc1` as the compound, how does the “activity change, negative = cytotoxicity” value read?
A: 0.131% (inactive)

Q: For `CCCCCCCCCCCCCCCCOP(=O)([O-])OCC[N+](C)(C)C`, which “activity change, negative = cytotoxicity” value is on record?
A: -3.85% [at 70.9 µM] (inactive)

Q: For `CC(C)NCC(O)COc1ccc(CCOCC2CC2)cc1` (stereo not given), which “activity change, negative = cytotoxicity” value is on record?
A: -2.03% [at 70.9 µM] (inactive)

Q: For `CN1CCN(N)CC1`, which “activity change, negative = cytotoxicity” value is on record?
A: 0.122% [at 70.9 µM] (inactive)

Q: For `CCN[C@H]1CN(CCCOC)S(=O)(=O)c2sc(S(N)(=O)=O)cc21`, which “activity change, negative = cytotoxicity” value is on record?
A: -0.203% [at 70.9 µM] (inactive)

Q: Which “activity change, negative = cytotoxicity” value does the source give for `CCCCNC(=S)NCCCC` here?
A: 12.8% (inactive)

Q: With `COc1ccc2nc(NC(=O)Nc3ccccc3)sc2c1` as the compound, how does the “activity change, negative = cytotoxicity” value read?
A: -9.11% [at 70.9 µM] (inactive)

Q: With `Cc1nc(-c2ccccn2)ncc1C(=O)Nn1cc(C)c2cc(F)ccc21` as the compound, how does the “activity change, negative = cytotoxicity” value read?
A: -6.76% (inactive)

Q: With `CCC(=O)Nc1ccc(O)cc1` as the compound, how does the “activity change, negative = cytotoxicity” value read?
A: 5.18% [at 70.9 µM] (inactive)

Q: Which “activity change, negative = cytotoxicity” value does the source give for `CCOC(=O)[C@H](CCc1ccccc1)N[C@@H](C)C(=O)N1Cc2cc(OC)c(OC)cc2C[C@H]1C(=O)O` here?
A: 3.93% [at 70.9 µM] (inactive)

Q: With `CN1CCN(c2c(F)cc3c(=O)c(C(=O)O)cn(CCF)c3c2F)CC1` as the compound, how does the “activity change, negative = cytotoxicity” value read?
A: 0.447% [at 70.9 µM] (inactive)

Q: With `CCc1nnc(NS(=O)(=O)c2ccc(N)cc2)s1` as the compound, how does the “activity change, negative = cytotoxicity” value read?
A: 0.268% [at 70.9 µM] (inactive)

Q: With `CCN(CC)C(=O)N(CC)CC` as the compound, how does the “activity change, negative = cytotoxicity” value read?
A: -3.49% (inactive)

Q: For `C=Cc1ccccc1`, which “activity change, negative = cytotoxicity” value is on record?
A: -0.0106% (inactive)

Q: With `CCN(CC)CCNC(=O)COc1ccc(Cl)cc1` as the compound, how does the “activity change, negative = cytotoxicity” value read?
A: -0.621% [at 70.9 µM] (inactive)

Q: For `Oc1ccccc1F`, which “activity change, negative = cytotoxicity” value is on record?
A: 2.05% (inactive)

Q: Which activity change, negative = cytotoxicity does the source give for `O=C(O)c1ccccc1Nc1cc(Cl)ccc1C(=O)O` here?
A: 9.56% [at 31.6 µM] (inactive)

Q: For `Cn1cnc2c(F)c(Nc3ccc(Br)cc3Cl)c(C(=O)NOCCO)cc21`, which “activity change, negative = cytotoxicity” value is on record?
A: 0.557% [at 70.9 µM] (inactive)

Q: Which “activity change, negative = cytotoxicity” value does the source give for `NNS(=O)(=O)c1ccc(Oc2ccc(S(=O)(=O)NN)cc2)cc1` here?
A: 10.5% (inactive)

Q: With `CC(C)OC(C)C` as the compound, how does the “activity change, negative = cytotoxicity” value read?
A: -0.259% (inactive)

Q: Which “activity change, negative = cytotoxicity” value does the source give for `OCc1c2ccccc2cc2ccccc12` here?
A: -1.68% (inactive)

Q: With `O=CCCc1ccccc1` as the compound, how does the “activity change, negative = cytotoxicity” value read?
A: 1.74% (inactive)

Q: With `Cc1ccc(C(C)C)cc1O` as the compound, how does the “activity change, negative = cytotoxicity” value read?
A: -12.8% (inactive)

Q: With `NS(=O)(=O)c1cc(-c2nn[nH]n2)c(NCc2cccs2)cc1Cl` as the compound, how does the “activity change, negative = cytotoxicity” value read?
A: 10.2% [at 70.9 µM] (inactive)

Q: Which “activity change, negative = cytotoxicity” value does the source give for `CC(C)=CCCC(C)CCOC=O` (stereo not given) here?
A: 1.24% (inactive)

Q: For `CCCCCOc1ccc(C2SC(=O)NC2=O)cc1OCC` (stereo not given), which “activity change, negative = cytotoxicity” value is on record?
A: 1.39% [at 70.9 µM] (inactive)

Q: For `C=C(C)C(=O)OCCOP(=O)(O)O`, which “activity change, negative = cytotoxicity” value is on record?
A: -0.411% (inactive)

Q: For `CC(C)CCCCCCc1ccc(OCCOCCO)cc1`, which “activity change, negative = cytotoxicity” value is on record?
A: 2.56% (inactive)

Q: For `Cc1cn([C@@H]2O[C@H](CO)[C@@H](O)[C@@H]2F)c(=O)[nH]c1=O`, which “activity change, negative = cytotoxicity” value is on record?
A: 0.0684% [at 70.9 µM] (inactive)

Q: Which “activity change, negative = cytotoxicity” value does the source give for `CCCNC(C)C(=O)Nc1c(C)csc1C(=O)OC` (stereo not given) here?
A: 4.99% [at 70.9 µM] (inactive)

Q: For `O=c1[nH]cnc2c1ncn2[C@@H]1O[C@H](CO)[C@@H](O)[C@H]1O`, which “activity change, negative = cytotoxicity” value is on record?
A: 14.4% [at 70.9 µM] (inactive)

Q: With `CC(=O)N[C@@H](CC(C)C)C(=O)O` as the compound, how does the “activity change, negative = cytotoxicity” value read?
A: 4.71% [at 70.9 µM] (inactive)

Q: With `C=O` as the compound, how does the “activity change, negative = cytotoxicity” value read?
A: -0.473% (inactive)

Q: With `CCOc1ccc(NS(=O)(=O)c2ccc(N)cc2)nn1` as the compound, how does the “activity change, negative = cytotoxicity” value read?
A: 4.65% [at 70.9 µM] (inactive)

Q: For `C=CCCCCCCCCO`, which “activity change, negative = cytotoxicity” value is on record?
A: -9.69% (inactive)

Q: Which “activity change, negative = cytotoxicity” value does the source give for `O=C(CCCl)NCc1ccccc1` here?
A: -0.18% [at 70.9 µM] (inactive)

Q: Which “activity change, negative = cytotoxicity” value does the source give for `CCCNC(C)(C)COC(=O)c1ccccc1` here?
A: -4.64% [at 70.9 µM] (inactive)

Q: Which “activity change, negative = cytotoxicity” value does the source give for `O=C1CCC(C2CCCCC2)CC1` here?
A: 4.69% (inactive)
